In all, about 5,500 compounds went through this assay and about 2,000 (36%) were called active. Another 18% or so got no clear call; they are omitted. Rule as the data show it: active = normalized growth mostly below about 0.91 (no sharp cut-off); inconclusive = no clear call, values can overlap the other calls; inactive = mostly above about 0.92. This is one part of the list.
Experiment: chemical genetic growth profiling, strain panel (AID 1159580);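 also: tested at 20 µM; growth read once vehicle control cultures reached saturation at 30 °C; 1 = growth at the plate median or of vehicle wells; lower values mean less growth of the strain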
Details: S. cerevisiae deletion strains, growth OD

Measured: normalized growth

Cc1cccc(C(=O)O)c1O
inactive: locus YAL013W, strain DEP1, hits give low values 1.01 | locus YBR021W, strain FUR4, hits give low values 0.997 | locus YBR229C, strain ROT2, hits give low values 1.02 | locus YCL029C, strain bik1, hits give low values 1.02 | locus YDL035C, strain GPR1, hits give low values 0.999 | locus YDL074C, strain BRE1, hits give low values 1.02 | locus YDL101C, strain DUN1, hits give low values 1.02 | locus YDL134C, strain PPH21, hits give low values 1.01 | locus YDL185W, strain tfp1, hits give low values 1.02 | locus YDL192W, strain arf1, hits give low values 1.01 | locus YDR101C, strain arx1, hits give low values 1.01 | locus YDR162C, strain NBP2, hits give low values 1.02 | locus YDR318W, strain mcm21, hits give low values 1.02 | locus YDR388W, hits give low values 1.02 | locus YDR502C, strain sam2, hits give low values 1.01 | locus YEL061C, strain CIN8, hits give low values 1.01 | locus YER110C, hits give low values 1.01 | locus YER155C, strain BEM2, hits give low values 1 | locus YER167W, strain BCK2, hits give low values 1.01 | locus YGL078C, strain dbp3, hits give low values 1 | locus YGL086W, strain mad1, hits give low values 1.01 | locus YGL248W, strain PDE1, hits give low values 1.02 | locus YGR078C, strain PAC10, hits give low values 1.01 | locus YGR135W, strain pre9, hits give low values 1.02 | locus YGR252W, strain gcn5, hits give low values 1 | locus YHR030C, strain SLT2, hits give low values 1.02 | locus YHR079C, strain IRE1 (second series), hits give low values 1.01 | locus YHR094C, strain hxt1, hits give low values 1.01 | locus YHR129C, strain ARP1, hits give low values 1.01 | locus YHR200W, strain rpn10, hits give low values 1.02 | locus YIL066C, strain RNR3, hits give low values 1.02 | locus YIL073C, strain SPO22, hits give low values 1.02 | locus YIL125W, strain kgd1, hits give low values 1.01 | locus YIR030C, strain dcg1, hits give low values 1.02 | locus YJL095W, strain BCK1, hits give low values 1.02 | locus YJL134W, strain LCB3, hits give low values 1.01 | locus YJL168C, strain set2, hits give low values 1 | locus YJL187C, strain SWE1 (second series), hits give low values 1.02 | locus YJR043C, strain POL32, hits give low values 1.01 | locus YKL009W, strain mrt4, hits give low values 0.968 | locus YKL068W, hits give low values 1 | locus YKL085W, strain MDH1 (second series), hits give low values 1 | locus YKL085W, strain MDH1, hits give low values 1 | locus YKR001C, strain vps1, hits give low values 1.02 | locus YLR039C, strain RIC1, hits give low values 0.993 | locus YLR058C, strain SHM2, hits give low values 1.02 | locus YLR102C, strain apc9, hits give low values 1.01 | locus YLR262C, strain YPT6, hits give low values 1.04 | locus YLR268W, strain sec22, hits give low values 1.03 | locus YLR330W, strain CHS5, hits give low values 1.01 | locus YLR342W, strain FKS1 (second series), hits give low values 0.995 | locus YLR371W, strain rom2, hits give low values 1.02 | locus YLR418C, strain cdc73, hits give low values 1.05 | locus YML016C, strain PPZ1, hits give low values 1.01 | locus YML032C, strain rad52, hits give low values 1.02 | locus YML124C, strain tub3, hits give low values 1.02 | locus YMR078C, strain ctf18, hits give low values 1.02 | locus YMR223W, strain ubp8, hits give low values 1.02 | locus YMR307W, strain GAS1, hits give low values 0.975 | locus YNL067W, strain RPL9B, hits give low values 1.02 | locus YNL153C, strain GIM3, hits give low values 1.01 | locus YNL233W, strain BNI4, hits give low values 1.02 | locus YNL250W, strain rad50, hits give low values 1.02 | locus YNL271C, strain bni1, hits give low values 1 | locus YNL298W, strain CLA4, hits give low values 0.996 | locus YNL307C, strain MCK1, hits give low values 1.02 | locus YNL322C, strain KRE1, hits give low values 1.01 | locus YNR052C, strain pop2, hits give low values 1.03 | locus YOL012C, strain htz1 0.786 | locus YOL147C, strain pex11, hits give low values 1.01 | locus YOR061W, strain CKA2, hits give low values 1.01 | locus YOR069W, strain VPS5, hits give low values 1.02 | locus YOR136W, strain idh2, hits give low values 1.01 | locus YOR144C, strain elg1, hits give low values 1.01 | locus YOR184W, strain ser1, hits give low values 1.02 | locus YOR316C, strain cot1, hits give low values 1.02 | locus YPL055C, strain LGE1, hits give low values 1.01 | locus YPL241C, strain CIN2, hits give low values 1.01 | locus YPR119W, strain clb2, hits give low values 1.01 | locus YPR141C, strain kar3, hits give low values 1.01 | locus YPR163C, strain tif3, hits give low values 1.02 | locus YPR167C, strain met16, hits give low values 1.01 | strain wtn01, hits give low values 1

From PubChem BioAssay AID1159580 (chemical genetic matrix, 2015)
